# Screening data from PubChem.
# DT40 TDP1 no CPT = qHTS for Inhibitors of human tyrosyl-DNA phosphodiesterase 1 (TDP1): qHTS in cells in absence of CPT. 420,000 tested, 15% active. DT40 Tdp1-/- hTDP1 cells, no CPT, ATP luminescence, 48 h. Potency, µM (doses to about 46.2 µM), without a hit: top-dose activity change, negative = growth inhibition, most hits filed as inhibitors. AID 686978, 2013; further: potency means the concentration at half of the fitted maximal effect; nearly all actives have a fitted effect of over 55% in size
#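 Stably hTDP1-transfected Tdp1-null chicken DT40 cells were treated with library compounds minus camptothecin and grown for at least 48 hr at 37 °C, after which cellular ATP was quantified by luminescence.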
# TDP1 block = blocks human tyrosyl-DNA phosphodiesterase 1. recombinant TDP1, AlphaScreen DNA substrate cleavage. Potency, µM (series often up to 130 µM), without a hit: top-dose activity change, negative = inhibition, hits mostly inhibitors. 350,000 tested, 0.28% active. AID 485290; further: potency means the concentration at half of the fitted maximal effect; nearly all actives have a fitted effect of over 40% in size
#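 Enzyme-compound mixtures sat 15 min at room temperature, followed by a 5 min reaction with 15 nM final substrate and 10 min with AlphaScreen beads. Recombinant human Tdp1 was used at 1 nM final.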
# IL1B secr inh = blocks inflammasome-driven IL-1 beta release; THP-1 LPS/ATP IL-1B secretion, AlphaLISA, 16 h; stronger effect = lower value; activity change, % at 57.5 µM; 360,000 tested, 4.7% active; in the data active means activity change below about -50%; inconclusive means mostly about -30% to -49%
#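 THP-1 cells pretreated 1 hr with compounds (up to 57.5 uM final), then stimulated with LPS (250 ng/mL final) plus ATP (1.25 mM final); secreted IL-1B measured by AlphaLISA after 16 hr, decreased signal indicating inhibition.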
# Six1-Eya2 blk = blocks human Six1 binding to Eya2. Q15475+O00167. AlphaScreen GST-Six1/His-Eya2 binding, biochemical; stronger effect = lower value. activity change, % (concentration not given with the values). 360,000 tested, 0.56% active. AID 651725; in the data active means activity change below about -65%; inconclusive means mostly about -30% to -63%
# Target sequence (O00167 whole entry, looked up): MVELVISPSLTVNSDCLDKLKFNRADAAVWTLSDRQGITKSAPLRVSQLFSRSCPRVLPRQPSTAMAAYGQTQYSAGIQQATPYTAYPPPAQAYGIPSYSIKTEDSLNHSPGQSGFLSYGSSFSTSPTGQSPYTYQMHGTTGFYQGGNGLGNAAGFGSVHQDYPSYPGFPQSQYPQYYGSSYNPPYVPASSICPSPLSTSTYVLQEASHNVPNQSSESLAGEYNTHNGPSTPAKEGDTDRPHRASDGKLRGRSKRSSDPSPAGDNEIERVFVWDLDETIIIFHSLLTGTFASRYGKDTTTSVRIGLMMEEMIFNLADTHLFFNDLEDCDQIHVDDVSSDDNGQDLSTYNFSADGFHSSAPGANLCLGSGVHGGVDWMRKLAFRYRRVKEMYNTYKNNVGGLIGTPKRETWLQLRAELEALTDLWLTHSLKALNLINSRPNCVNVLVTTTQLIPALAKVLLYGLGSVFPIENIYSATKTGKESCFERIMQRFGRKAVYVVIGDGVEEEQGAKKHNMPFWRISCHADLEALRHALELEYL
# Target sequence (Q15475 whole entry, looked up): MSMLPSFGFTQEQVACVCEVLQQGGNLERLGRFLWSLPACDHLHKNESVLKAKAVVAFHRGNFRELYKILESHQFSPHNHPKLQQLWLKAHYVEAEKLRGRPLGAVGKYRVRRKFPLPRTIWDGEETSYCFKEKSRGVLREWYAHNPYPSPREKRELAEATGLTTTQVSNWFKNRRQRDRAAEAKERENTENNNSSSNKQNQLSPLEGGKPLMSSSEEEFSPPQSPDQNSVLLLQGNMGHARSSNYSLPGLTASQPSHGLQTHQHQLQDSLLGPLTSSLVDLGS
#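 GST-Six1 + His-Eya2 (5X stock: 250/500 nM); Tris pH 8.0, 300 mM NaCl, 0.05% BSA, 0.02% Tween 20; GSH donor/Ni acceptor beads; 1 h 37 °C dark; AlphaScreen readout.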
# CtBP-E1A blk = blocks the CtBP interaction with E1A | AlphaScreen GST-E1A/His-CtBP binding, 1536-well; stronger effect = lower value | 340,000 tested, 0.49% active | activity change, % (test concentration not listed); in the data active means activity change below about -65%; inconclusive means mostly about -30% to -63%
#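 In 5 uL wells, 23 nL compound meets equimolar GST-E1A and His-CtBP (5X stock 125 nM each) for 2 h, 37 °C. Beads (5X, 50 ug/mL) then 1 h, 37 °C, dark.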
# TDP1 cell CPT = DT40-hTDP1 cell growth loss with CPT | Potency, µM (titrated, usually from 46.2 µM), inactives show at the top dose activity change, negative = growth inhibition, actives largely listed as inhibitors | chicken DT40 Tdp1-/-;hTDP1 cells + 20 nM CPT, ATP luminescence, 48 h | 420,000 tested, 12% active | AID 686979; further: potency means the concentration at half of the fitted maximal effect; nearly all actives have a fitted effect of over 55% in size
#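 Chicken DT40 Tdp1-/- cells stably complemented with human TDP1 were seeded at 400 cells/well in medium containing 20 nM camptothecin, exposed to pin-transferred compounds, and grown at 37 °C for at least 48 hr. Viability was read as ATP luminescence.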
# * hit, by the source's call; i = inactive; ? = inconclusive; . = no result given; ! = a repeat was not active. Sampled rows, rich in hits. Any-hit rate of the full collection: about 18%. Unless noted, the call rests on the fitted dose curve; in most records, active means well fitted curve in the direction sought with a large enough effect; inconclusive means small, poorly fitted or top-dose-only effect, or another doubt; inactive means no such curve, though single readings can be large; an effect the other way counts as inactive or inconclusive. On the % scale 0 is the no-effect control and ±100 the full control effect.
SMILES,DT40 TDP1 no CPT,TDP1 block,IL1B secr inh,Six1-Eya2 blk,CtBP-E1A blk,TDP1 cell CPT
CCc1ccc(NC(=O)CSc2nc3c([nH]c4ccccc43)c(=O)n2-c2ccc(C)cc2)cc1,?,2%,.,.,.,-24%
CCN1CCCC1CNC(=O)c1ccc(Sc2ccccc2Cl)c([N+](=O)[O-])c1 (stereo not given),?,8%,-50*,7,10,?
CC1CCCCC1NC(=O)CCn1c(=O)sc2ccccc21 (stereo not given),?,2%,-3,2,.,5%
COc1ccc(-c2nn(-c3ccccc3)cc2/C=N/NC(=S)NC(C)C)cc1OC,18µM*,8%,?,-27,-2,23µM*
CCOC(=O)c1ccc(NC(=O)CC2S/C(=N/N=C/c3c[nH]c4ccccc34)NC2=O)cc1 (stereo not given),?,6%,-68*,-9,-14,-23%
Cc1cc(NC(=O)CN2CC3CC(C2)c2cccc(=O)n2C3)nc2c1c(=O)oc1ccccc12 (stereo not given),.,-7%,.,.,.,.
COc1ccc(Cc2nc3ccc(C(=O)NCCc4ccccc4)cc3o2)cc1,?,1%,.,.,.,26µM*
COc1ccc(NC(=O)N(C)C[C@H]2OCCCC[C@@H](C)Oc3ccc(N(C)C)cc3C(=O)N([C@H](C)CO)C[C@@H]2C)cc1,?,.,13,-5,3,-27%
N#Cc1cc2cc3c(cc2nc1N1CCOCC1)OCO3,?,-4%,29,8,10,?
Cc1ccc(N(CC(=O)N2CCn3c2nc2ccccc23)S(=O)(=O)c2c(C)n[nH]c2C)cc1,-15%,4%,-4,-3,-4,-13%
Cc1cccc(C)c1NC(=S)N=Nc1c(O)n(C)c2ccc(S(=O)(=O)N3CCOCC3)cc12,4.1µM*,0%,2,1,13,2.6µM*
COc1cccc(C2CC(c3ccccc3C)n3nc(N)nc3N2)c1 (stereo not given),-1%,9%,16,-2,1,9%
CCc1ccc(C(=O)NNc2ccc(Cl)cc2)cc1,-17%,11%,-23,10,.,-9%
COc1ccccc1/C=C/c1nc(C#N)c(NCCc2ccccc2)o1,16µM*,2%,.,.,.,?
CCc1ccc(NC(=O)CCNC(=O)Cn2cnc3ccccc3c2=O)cc1,-28%,-9%,33,2,-15,?
Cc1ccc(NS(=O)(=O)c2ccc(-n3cccn3)cc2)c(Br)c1,16µM*,0%,23,-1,-24,18µM*!
COc1ccc(OC)c(C(=O)CSc2nnc(-c3cccnc3)n2C)c1,-19%,-7%,0,-3,2,-4%
C/C(=N\Nc1ccc([N+](=O)[O-])cc1[N+](=O)[O-])c1cccnc1,-7%,.,-7,-22,.,-12%
CCOc1ccccc1CNC(=O)c1cc(-c2ccc(Cl)s2)nc2ccccc12,13µM*,-5%,.,.,.,-77%
CC(C)C(N)C(=O)O (stereo not given),-5%,1%,.,.,.,-1%
NCCc1c(-c2ccccc2)n(-c2ccccc2)c2ccccc12,?,5%,-97*,-21,?,?
COc1ccc(C(=O)Nc2cc(OC)ccc2OC)cc1,-12%,3%,-6,-5,-1,-11%
CN(C)c1ccnc(Oc2ccc(C(C)(C)C)cc2)c1C#N,16µM*,0%,42,5,9,?
CCCC(CCC)C(=O)Nc1cccc(-c2cn3c(n2)SCC3)c1,?,2%,-4,-4,.,-20%
Cc1ccc(S(=O)(=O)N2CCN(c3ncnc4sccc34)CC2)cc1,3.3µM*,3%,-10,0,3,7.3µM*
SMILES,DT40 TDP1 no CPT,TDP1 block,IL1B secr inh,Six1-Eya2 blk,CtBP-E1A blk,TDP1 cell CPT
COc1cc(/C=N/NC(=O)c2cc(-c3c(C)nn(-c4ccccc4)c3C)n[nH]2)ccc1O,?,5%,-29,?,?,23µM*
CC[C@H](C)[C@H](NC(=O)[C@H](Cc1ccc(O)cc1)NC(=O)[C@@H](NC(=O)[C@H](CCCNC(=N)N)NC(=O)[C@@H](N)CC(=O)O)C(C)C)C(=O)N[C@@H](Cc1cnc[nH]1)C(=O)N1CCC[C@H]1C(=O)N[C@@H](Cc1ccccc1)C(=O)N[C@@H](Cc1cnc[nH]1)C(=O)N[C@@H](CC(C)C)C(=O)N[C@@H](CC(C)C)C(=O)N[C@H](C(=O)N[C@@H](Cc1ccc(O)cc1)C(=O)N[C@@H](CO)C(=O)O)C(C)C,.,14%,.,.,.,.
Cc1cn([C@H]2C[C@H](N=[N+]=[N-])[C@@H](CO)O2)c(=O)[nH]c1=O,7.5µM*,3%,83,0,0,21µM*
Cc1c(C(=O)N2CC(C)OC(C)C2)sc2nc(-c3ccc(F)cc3)cn12 (stereo not given),18µM*,6%,19,-4,-13,?
COCCN1C(=O)CCC1(C)c1nnnn1Cc1ccccc1 (stereo not given),-4%,.,0,-6,5,-3%
Cc1cc(C(=O)CSc2nnc(-c3cccc(F)c3)n2N)c(C)n1Cc1ccc2c(c1)OCO2,23µM*,0%,?,-25,-21,15µM*
CCn1c(C(=O)N2CCC(Cc3ccccc3)CC2)cc2sccc21,?,7%,-15,-23,4,?
O=C(NNC(=O)c1ccccc1Br)c1cnccn1,?,0%,16,-16,.,18µM*
CC(/C=N/Nc1nnc2c(n1)[nH]c1ccccc12)=C\c1ccco1,?,8%,31,-1,0,26µM*
Cc1cccc(C)c1NC(=O)C1(NC(=O)C2CCCN2C(=O)OC(C)(C)C)CCCCC1 (stereo not given),-7%,9%,-10,6,6,-14%
COc1ccc([N+](=O)[O-])cc1C1NN=C(c2ccccc2O)S1 (stereo not given),3.3µM*,8%,32,8,3,3.7µM*
Cc1nc(NCCc2ccc(Cl)cc2)c2nnn(Cc3ccccc3)c2n1,0%,.,3,-2,.,8%
CC1CCCC(C)N1CC(O)Cn1c2ccccc2c2ccccc21 (stereo not given),2.6µM*,3%,-8,-1,.,1.8µM*
O=S(=O)(c1cccc(Br)c1)N1CCN(c2ccnc3cc(Cl)ccc23)CC1,21µM*,4%,i,-18,-2,?
CC1(C(=O)NS(=O)(=O)c2ccc(C#N)cc2)CCN1C(=O)Cc1ccc(-c2ccccc2)cc1 (stereo not given),10%,.,36,1,3,1%
COc1cc(CNc2ncc(-c3ccc(Br)cc3)n2C)cc(OC)c1OC,?,.,-6,-1,0,10µM*
CCCN(CCC)C(=O)Cn1c(=O)n(-c2cccc(OC)c2)c(=O)c2c(C)c(C(=O)N(C)C)sc21,-3%,0%,.,.,.,-8%
